Data on 16 molecules can be found in PubChem BioAssay (NCATS).

Calls of active or inactive are those of the source. Calls follow the shape of the full dose curve.

The conditions of this experiment: Ebola virus entry cell assay, ratio channel.
Turning to `CC1(C)S[C@@H]2[C@H](NC(=O)C(C(=O)O)c3ccccc3)C(=O)N2[C@H]1C(=O)O` (stereo partly specified), the result was inactive.
The same measure, in the same setting: the result for `COC(=O)N[C@H](C(=O)N[C@@H](Cc1ccccc1)[C@@H](O)CN(Cc1ccc(-c2ccccn2)cc1)NC(=O)[C@@H](NC(=O)OC)C(C)(C)C)C(C)(C)C` reads “inactive”.
The same measure, in the same setting: next, `CC(N)C12CC3CC(CC(C3)C1)C2` (stereo unspecified): “inactive”; `CC#C[C@]1(O)CC[C@H]2[C@@H]3CCC4=CC(=O)CCC4=C3[C@@H](c3ccc(N(C)C)cc3)C[C@@]21C`: “inactive”; `CN(C)CCc1c[nH]c2ccc(CS(=O)(=O)N3CCCC3)cc12`: “inactive”.
`Cc1ccccc1N1C(=O)c2cc(S(N)(=O)=O)c(Cl)cc2NC1C` (stereo unspecified): the outcome was inactive.
Still for that read-out and setting: next, `C=C(c1ccc(C(=O)O)cc1)c1cc2c(cc1C)C(C)(C)CCC2(C)C`: “inactive”; `CC(C(=O)O)c1cccc(C(=O)c2ccccc2)c1` (stereo unspecified): “inactive”; `CN(C)c1ccc(O)c2c1C[C@H]1C[C@H]3[C@H](N(C)C)C(=O)C(C(N)=O)=C(O)[C@@]3(O)C(=O)C1=C2O`: “inactive”.
On to `CN1C(CCl)Nc2cc(Cl)c(S(N)(=O)=O)cc2S1(=O)=O` (stereo unspecified), for which the result was inactive.
The same measure, in the same setting: the result for `CN(C)/N=N/c1nc[nH]c1C(N)=O` reads “inactive”; that for `Nc1nc(=S)c2[nH]cnc2[nH]1`, “inactive”.
As usually defined, the AC50 is the midpoint of the concentration-response curve, whichever way the signal moves. Turning to `CC(CN(C)C)CN1c2ccccc2CCc2ccccc21` (stereo unspecified), the AC50 is 14.1 µM (active).
For the molecule `CCN1CCN(C(=O)N[C@@H](C(=O)N[C@@H]2C(=O)N3C(C(=O)O)=C(CSc4nnnn4C)CS[C@H]23)c2ccc(O)cc2)C(=O)C1=O`, the outcome was inactive.
Same read-out and setting: the result for `NC(=O)NO` reads “inactive”.
Same read-out and setting: next, `Clc1ccc(C(c2ccccc2Cl)C(Cl)Cl)cc1` (stereo unspecified): “inactive”.
